For seven compounds, AC50 and outcome results are on record in PubChem BioAssay (EPA / NIEHS).

Read-out in assay [1]: Human Leukocyte Antigen - DR isotype (HLADR), HLA-DRA (gene 3122)
The assay can be described thus: BSK_BE3C_HLADR: BioMAP Diversity Plus: BE3C Assay for Human Leukocyte Antigen - DR isotype (HLADR) Biomarker Activity (AID 2283032). The note with it: primary human bronchial epithelial cells; actives raise or lower the signal. Put shortly:
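Cell-surface HLA-DR ELISA readout at 24 h after dosing in the BE3C primary human lung bronchial epithelial system; gain or loss of signal against DMSO, with parallel sulforhodamine B staining of total protein for overt cytotoxicity.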

Read-out in assay [2]: Vascular cell adhesion molecule 1 (VCAM1), VCAM1 (gene 7412)
Briefly: BSK_4H_VCAM1: BioMAP Diversity Plus: 4H Assay for Vascular cell adhesion molecule 1 (VCAM1) Biomarker Activity (AID 2283033).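 On outcome: cell-surface VCAM-1 protein measured by ELISA.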 As to conditions: primary human endothelial cells (HUVEC); actives raise or lower the signal. Put shortly: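 VCAM-1 ELISA read 24 h after chemical dosing of HUVEC in the BioMAP 4H system, with gain or loss of signal fitted relative to DMSO. Parallel SRB staining (560 nm) checked overt cytotoxicity.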

Read-out in assay [3]: Interferon-gamma inducible Protein 10 (IP10), CXCL10 (gene 3627)
Briefly: BSK_BE3C_IP10: BioMAP Diversity Plus: BE3C Assay for Interferon-gamma inducible Protein 10 (IP10) Biomarker Activity (AID 2283034). As to conditions: primary human bronchial epithelial cells; actives raise or lower the signal. Put shortly:
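IP-10 quantified by ELISA in human primary bronchial epithelial cell cultures at 24 hours post-dosing. Gain or loss of signal fitted relative to DMSO; parallel SRB staining assessed overt cytotoxicity.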

Read-out in assay [4]: Monokine induced gamma interferon (MIG), CXCL9 (gene 4283)
The assay can be described thus: BSK_BE3C_MIG: BioMAP Diversity Plus: BE3C Assay for Monokine induced gamma interferon (MIG) Biomarker Activity (AID 2283035). As to conditions: primary human bronchial epithelial cells; actives raise or lower the signal. In short, it runs like this: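 Dose cells (human primary bronchial epithelial), incubate 24 h, quantify MIG by ELISA, then fit concentration–response in both directions relative to DMSO control.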

Read-out in assay [5]: Transforming growth factor beta 1 (TGFb1), TGFB1 (gene 7040)
The assay can be described thus: BSK_BE3C_TGFb1: BioMAP Diversity Plus: BE3C Assay for Transforming growth factor beta 1 (TGFb1) Biomarker Activity (AID 2283036;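 on outcome: TGF-b1 protein level measured by ELISA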). The note with it: primary human bronchial epithelial cells; actives raise or lower the signal. Put shortly:
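ELISA readout of TGF-b1 from human lung bronchial epithelial primary cells, taken 24 h post-treatment. Gain or loss of signal fitted relative to DMSO baseline, with parallel SRB staining for overt cytotoxicity.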

Read-out in assay [6]: urokinase plasminogen activator (uPA), PLAU (gene 5328)
The assay can be described thus: BSK_BE3C_uPA: BioMAP Diversity Plus: BE3C Assay for urokinase plasminogen activator (uPA) Biomarker Activity (AID 2283038).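 On outcome: uPA protein level quantified by ELISA in cell cultures; uPA read one day after compound addition.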 The note with it: primary human bronchial epithelial cells; actives raise or lower the signal. In short, it runs like this: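 ELISA read-out of uPA in human lung primary bronchial epithelial cultures, 24 h post-dosing. Gain or loss of signal fitted bidirectionally relative to DMSO baseline; cytotoxicity checked in parallel cultures via SRB total protein stain.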

Read-out in assay [7]: Urokinase-type plasminogen activator receptor (uPAR), PLAUR (gene 5329)
The assay can be described thus: BSK_BE3C_uPAR: BioMAP Diversity Plus: BE3C Assay for Urokinase-type plasminogen activator receptor (uPAR) Biomarker Activity (AID 2283039).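 On outcome: cells exposed to compound for one day before measurement.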 The note with it: primary human bronchial epithelial cells; actives raise or lower the signal. In short, it runs like this:
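uPAR levels were measured by ELISA after 24 h compound treatment of primary human bronchial epithelial cells, fitted in both directions relative to DMSO. Parallel SRB staining served as the cytotoxicity read-out.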

Read-out in assay [8]: Interleukin-6 (IL6), IL6 (gene 3569)
The assay can be described thus: BSK_CASM3C_IL6: BioMAP Diversity Plus: CASM3C Assay for Interleukin-6 (IL6) Biomarker Activity for (AID 2283040). The note with it: primary human coronary artery smooth muscle cells; actives raise or lower the signal.

Read-out in assay [9]: Tissue plasminogen activator (tPA), PLAT (gene 5327)
The assay can be described thus: BSK_BE3C_tPA: BioMAP Diversity Plus: BE3C Assay for Tissue plasminogen activator (tPA) Biomarker Activity (AID 2283041).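 On outcome: tPA level quantified by ELISA one day after compound addition.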 As to conditions: primary human bronchial epithelial cells; actives raise or lower the signal. Put shortly:
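tPA measured by ELISA 24 h after dosing human primary bronchial epithelial cells (BE3C system). Changes in either direction were fitted against DMSO. Parallel cultures were stained with SRB to flag overt cytotoxicity.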

Read-out in assay [10]: Interleukin-8 (IL8), CXCL8 (gene 3576)
Briefly: BSK_CASM3C_IL8: BioMAP Diversity Plus: CASM3C Assay for Interleukin-8 (IL8) Biomarker Activity (AID 2283042).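 Further: IL-8 protein level quantified by ELISA.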 The note with it: primary human coronary artery smooth muscle cells; actives raise or lower the signal.

Read-out in assay [11]: Human Leukocyte Antigen - DR isotype (HLADR), HLA-DRA (gene 3122)
Briefly: BSK_CASM3C_HLADR: BioMAP Diversity Plus: CASM3C Assay for Human Leukocyte Antigen - DR isotype (HLADR) Biomarker Activity (AID 2283043).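 Further: cell-surface HLA-DR protein level quantified by ELISA.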 As to conditions: primary human coronary artery smooth muscle cells; actives raise or lower the signal.

Read-out in assay [12]: Macrophage colony-stimulating factor (MCSF), CSF1 (gene 1435)
Briefly: BSK_CASM3C_MCSF: BioMAP Diversity Plus: CASM3C Assay for Macrophage colony-stimulating factor (MCSF) Biomarker Activity (AID 2283044).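 Further: M-CSF protein amount quantified by ELISA after 24 h exposure.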 As to conditions: primary human coronary artery smooth muscle cells; actives raise or lower the signal.

Read-out in assay [13]: Low-density lipoprotein receptor (LDLR), LDLR (gene 3949)
The assay can be described thus: BSK_CASM3C_LDLR: BioMAP Diversity Plus: CASM3C Assay for Low-density lipoprotein receptor (LDLR) Biomarker Activity (AID 2283045).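 Further: LDLR protein level on the cell surface quantified by ELISA.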 The note with it: primary human coronary artery smooth muscle cells; actives raise or lower the signal.

Read-out in assay [14]: Monocyte Chemoattractant Protein-1 (MCP1), CCL2 (gene 6347)
Briefly: BSK_CASM3C_MCP1: BioMAP Diversity Plus: CASM3C Assay for Monocyte Chemoattractant Protein-1 (MCP1) Biomarker Activity (AID 2283046).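 Further: MCP-1 level quantified by ELISA 24 h after dosing.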 As to conditions: primary human coronary artery smooth muscle cells; actives raise or lower the signal.

The nature of assay [15]: BSK_CASM3C_Proliferation: Cell Proliferation Assessment in the BioMAP Diversity Plus: CASM3C Assay (AID 2283047).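 Further: sulforhodamine B total protein stain as relative cell number at 560 nm; sub-confluent cells exposed 48 h before staining; fitted both ways against DMSO so gain or loss of cell number.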 The note with it: primary human coronary artery smooth muscle cells.
Read-out in assay [16]: Monokine induced gamma interferon (MIG), CXCL9 (gene 4283)
The assay can be described thus: BSK_CASM3C_MIG: BioMAP Diversity Plus: CASM3C Assay for Monokine induced gamma interferon (MIG) Biomarker Activity (AID 2283048).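 Further: MIG protein level measured by ELISA.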 As to conditions: primary human coronary artery smooth muscle cells; actives raise or lower the signal.

Read-out in assay [17]: serum amyloid A (SAA), SAA1 (gene 6288)
Briefly: BSK_CASM3C_SAA: BioMAP Diversity Plus: CASM3C Assay for serum amyloid A (SAA) Biomarker Activity (AID 2283049).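 Further: SAA protein level quantified by ELISA.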 As to conditions: primary human coronary artery smooth muscle cells; actives raise or lower the signal.

The nature of assay [18]: BSK_CASM3C_SRB: Viability Assessment in the BioMAP Diversity Plus: CASM3C Assay (AID 2283050). As to conditions: primary human coronary artery smooth muscle cells.
Read-out in assay [19]: Thrombomodulin, THBD (gene 7056)
Briefly: BSK_CASM3C_Thrombomodulin: BioMAP Diversity Plus: CASM3C Assay for Thrombomodulin Biomarker Activity (AID 2283051).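 Further: thrombomodulin protein level measured by ELISA 24 h after dosing.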 As to conditions: primary human coronary artery smooth muscle cells; actives raise or lower the signal.

Read-out in assay [20]: Plasminogen activator inhibitor-1 (PAI1), SERPINE1 (gene 5054)
Briefly: BSK_BE3C_PAI1: BioMAP Diversity Plus: BE3C Assay for Plasminogen activator inhibitor-1 (PAI1) Biomarker Activity (AID 2283037). The note with it: primary human bronchial epithelial cells; actives raise or lower the signal. Put shortly:
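PAI-1 was measured by ELISA in human primary bronchial epithelial cultures 24 h after chemical dosing, with cytotoxicity checked by SRB total-protein staining in parallel cultures. Activity was fitted in both directions relative to DMSO.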

Each structure is given as a SMILES string. Active and inactive are the calls of the source. How the source made its calls: active means hit-call score of the fitted dose curve at least 0.9, where 1 is the maximum; inactive means score below 0.9.

The term AC50 denotes the concentration at which the activity in the assay is half-maximal. Take `COc1cccc(-c2ccc(/C=C\CN3CCCCCC3)cc2Cl)c1`: the concentration at half-maximal activity (AC50) is 29.4 µM (active) in assay [1]; 28.4 µM (active) in [2]; 27.9 µM (active) in [3]; 32.7 µM (active) in assay [4]; 25.8 µM (active) in assay [5]; 23.6 µM (active) in assay [6]. The concentration at half-maximal activity (AC50) in [7] is 25.2 µM (active); in assay [9], 29.2 µM (active); in [11], 29.5 µM (active); in assay [12] it was 29.4 µM (active); in assay [13], 4.74 µM (active); in [15], 29.8 µM (active). Also, the figures for the AC50 in assay [17] and in [18] were 32 µM (active) and 25 µM (active), respectively. Besides, the outcome in [8], in assay [10], in [14], in [16] and in assay [19] was inactive.

Turning to `CCOC(=O)COc1ccc2c(c1)CC(NCC(O)c1cccc(Cl)c1)CC2` (stereo not drawn), the concentration at half-maximal activity (AC50) was 30.3 µM (active) in [1]; 30 µM (active) in assay [2]; 30.3 µM (active) in assay [3]; 29 µM (active) in [5]; 31.2 µM (active) in assay [6]; 27.2 µM (active) in assay [15]. The outcome in assay [4], in assay [20], in [8], in [9], in assay [10] and in [11] was inactive. In addition, the result in assay [12], in [13], in [14], in assay [16], in assay [17] and in [18] was inactive. Moreover, the result in [19] was inactive.

Take `CCCC(=O)OCC`: the outcome in [1], in [2], in assay [3], in assay [4], in assay [5] and in assay [20] was inactive. Besides, the outcome in assay [6], in assay [8], in assay [9], in assay [10], in assay [11] and in assay [12] was inactive. For the same compound, the outcome in [13], in assay [14], in assay [15], in assay [16], in assay [17] and in assay [18] was inactive. In assay [19], the outcome was inactive.

On to `O=C(OC[C@H]1O[C@@H](OC(=O)c2cc(O)c(O)c(OC(=O)c3cc(O)c(O)c(O)c3)c2)[C@H](OC(=O)c2cc(O)c(O)c(OC(=O)c3cc(O)c(O)c(O)c3)c2)[C@@H](OC(=O)c2cc(O)c(O)c(OC(=O)c3cc(O)c(O)c(O)c3)c2)[C@@H]1OC(=O)c1cc(O)c(O)c(OC(=O)c2cc(O)c(O)c(O)c2)c1)c1cc(O)c(O)c(OC(=O)c2cc(O)c(O)c(O)c2)c1`, for which the concentration at half-maximal activity (AC50) in assay [1] was 8.27 µM (active); in assay [2], 9.44 µM (active); in [3], 9.85 µM (active); in assay [4], 10.2 µM (active); in assay [5], 9.35 µM (active); in assay [6], 1.87 µM (active). In addition, the AC50 in assay [9] is 1.45 µM (active); in assay [11], 6.1 µM (active); in [14] it was 6.1 µM (active); in [15], 10 µM (active). Besides, the outcome in assay [20], in assay [8], in assay [10], in assay [12], in assay [13] and in assay [16] was inactive. Besides, the result in assay [17], in [18] and in assay [19] was inactive.

As for `O=P(OC(CCl)CCl)(OC(CCl)CCl)OC(CCl)CCl`, the outcome in assay [1], in assay [2], in assay [3], in [4], in [5] and in assay [6] was inactive. The outcome in assay [7], in assay [8], in assay [9], in assay [10], in assay [11] and in [12] was inactive. In addition, the outcome in assay [13], in [14], in assay [16], in [17] and in [18] was inactive. In addition, the figures for the AC50 in assay [15] and in assay [19] were 20 µM (active) and 15.7 µM (active), respectively.

On to `C=CCCCCCCCCC(=O)O`, for which the result in [1], in assay [2], in assay [3], in [4], in assay [5] and in [6] was inactive. The result in assay [7], in assay [8], in [9], in assay [10], in assay [11] and in [12] was inactive. The result in assay [13], in assay [14], in [15], in [16], in assay [17] and in assay [18] was inactive. Besides, the result in assay [19] was inactive.

As for `COc1ccc(-n2nc(C(F)F)cc2-c2ccc(S(C)=O)cc2)cc1` (stereo not drawn), the result in assay [1], in [2], in assay [3], in assay [4], in [5] and in assay [20] was inactive. For the same compound, the outcome in assay [6], in [8], in assay [9], in assay [10], in assay [11] and in [12] was inactive. In addition, the result in assay [13], in assay [14], in assay [15], in assay [16], in assay [17] and in assay [18] was inactive. Besides, the outcome in assay [19] was inactive.
